# From PubChem BioAssay
# MsrA act: bovine methionine sulfoxide reductase A activation. purified bovine MsrA, absorbance read-out. activation, % at 10.6 µM. hit rate 0.3% among 360,000. AID 602163; in the data active = activation above about 7.5%
# MsrA inh: bovine MsrA inhibition. purified bovine MsrA, absorbance read-out. inhibition, % at 15.5 µM. hit rate 0.75% among 360,000; in the data active = inhibition above about 4.5%
# rCAG binder: molecules binding r(CAG) RNA repeats | r(CAG) RNA repeat, TO-PRO-1 dye displacement fluorescence | inhibition, % at 3 µM | hit rate 1.3% among 370,000;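 active = inhibition above the plate cutoff, the mean of all test compounds on that plate plus 3 SD, cut at about 35% in these data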;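 note: higher means more dye released from RNA so lower well fluorescence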
# HGIII-sPLA2 inh: Inhibits HGIII-sPLA2 liposome hydrolysis, primary screen. QFRET BODIPY PC-A2 liposome hydrolysis, fluorescence. inhibition, % at 12.2 µM. hit rate 0.56% among 370,000. AID 743126;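 active = inhibition above mean plus 3 SD of compounds lying within the high and low control bounds, cut at about 19% in these data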
# Target sequence (Q9NZ20 whole entry, looked up): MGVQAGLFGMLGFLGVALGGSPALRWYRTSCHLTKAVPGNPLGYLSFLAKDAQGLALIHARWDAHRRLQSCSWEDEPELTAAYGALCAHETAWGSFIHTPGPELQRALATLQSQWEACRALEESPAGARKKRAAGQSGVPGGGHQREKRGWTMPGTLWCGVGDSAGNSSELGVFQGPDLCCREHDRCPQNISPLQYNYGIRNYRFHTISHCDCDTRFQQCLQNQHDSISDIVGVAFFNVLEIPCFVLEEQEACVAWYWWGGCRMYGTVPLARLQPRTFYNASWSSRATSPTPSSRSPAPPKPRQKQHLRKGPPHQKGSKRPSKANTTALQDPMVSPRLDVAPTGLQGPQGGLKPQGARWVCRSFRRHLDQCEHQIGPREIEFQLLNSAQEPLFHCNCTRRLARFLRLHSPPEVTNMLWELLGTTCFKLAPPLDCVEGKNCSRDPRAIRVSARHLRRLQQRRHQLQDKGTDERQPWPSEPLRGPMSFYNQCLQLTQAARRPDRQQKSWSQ
# rCAG bind conf: r(CAG) RNA repeat binding, confirmation. shares compounds with rCAG binder. TO-PRO-1 dye displacement fluorescence. inhibition, % at 3 µM. hit rate 70% among 4,300;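 active = inhibition above a per-plate cutoff, the mean inhibition of sample wells plus 3 SD, cut at about 35% in these data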;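 note: loss of TO-PRO-1 fluorescence as compound displaces dye from 1x1 AA loop RNA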
# DNA CAG counter: disrupts DNA CAG TO-PRO-1 complex, flagging rCAG hits; AID 652068; hit rate 94% among 4,300; shares compounds with rCAG binder; inhibition, % at 3 µM; d(CAG) DNA oligo TO-PRO-1 dye displacement, fluorescence;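 active = inhibition above its plate's cutoff, the mean test-well inhibition plus 3 SD, cut at about 4.8% in these data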;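 note: hits displace the dye from DNA and so lower well fluorescence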
# dCAG dye DR: DNA CAG dye complex inhibition, dose response counter-screen | DNA CAG/GTC duplex TO-PRO-1 dye displacement fluorescence | shares compounds with rCAG binder | AID 686960 | IC50, µM | hit rate 20% among 250; in the data active = IC50 below about 10 µM
# Hits are given with their value; n = inactive; x = no result given. The list is not random: actives were taken first. Their share in the collection is about 2.8%.
SMILES,MsrA act,MsrA inh,rCAG binder,HGIII-sPLA2 inh,rCAG bind conf,DNA CAG counter,others
COc1ccc(C(=O)COC(=O)/C=C/c2ccc(S(=O)(=O)Nc3cccc(S(N)(=O)=O)c3)cc2)cc1,n,n,46,n,60,20,
Cc1cc(C)n(-c2cccc(Cl)c2)c(=O)c1C#N,n,n,n,n,x,x,
COc1ccc(C(=O)Nc2cccc(/C=C(\CCC(=O)O)c3nc4ccccc4s3)c2)cc1,n,n,62,n,76,38,
CCc1nnc(NS(=O)(=O)c2ccc(NC(=S)NC(=O)c3ccccc3)cc2)s1,n,n,65,n,51,18,
O=C(O)c1cccc(Nc2nc(-c3ccccc3)nc3ccccc23)c1,n,n,49,n,n,7.6,
CCCCCCC(=O)Nc1ccc(S(=O)(=O)Nc2onc(C)c2C)cc1,n,n,n,n,x,x,
CC(=O)NC(CSc1cc(C)nc2ccc(Br)cc12)C(=O)O (stereo not drawn),n,n,n,n,x,x,
NNc1nc(Nc2ccc([N+](=O)[O-])cc2)nc(N2CCCCCC2)n1,n,n,35.9,n,n,16.3,
Cc1ccc(-c2nc(Nc3cccc(O)c3)c3ccccc3n2)cc1,n,n,37,n,n,10,
Cc1ccc(-n2cccc2/C=C2/C(=N)N3C(=NC2=O)SN=C3S(C)(=O)=O)cc1Cl,n,n,89.2,n,91.6,72.9,
COCC(=O)n1nc(-c2ccccc2)nc1NCc1ccc(F)cc1,n,n,n,n,x,x,
O=S(=O)(Nc1ncccn1)c1ccc(NC(=S)N2CCN(Cc3ccc(F)cc3Cl)CC2)cc1,n,n,38.6,n,37.8,11.1,
CC(=O)N(C)c1ccc(N2CCOCC2)c2c1C(=O)c1ccccc1C2=O,n,n,n,n,x,x,
CCC(=O)Nc1cccc(-c2cc3ccccc3oc2=O)c1,n,n,n,n,x,x,
Cc1noc(NS(=O)(=O)c2ccc(NC(=O)CCCOc3ccc(Cl)cc3Cl)cc2)c1C,n,n,86.8,n,73.2,37.6,
CCc1c(C)sc2nc3c(C(=O)N4CCOCC4)cc(C(=O)c4cc(F)ccc4O)cn3c(=O)c12,n,n,n,n,x,x,
CCC(=O)N(C1=C(NC)C(=O)c2ccccc2C1=O)C(C)C,n,n,n,n,x,x,
COc1cccc(C2c3[nH]c4ccccc4c3C[C@H]3C(=O)N(c4ccccc4C(=O)N4CCCC4C(=O)O)C(=O)N23)c1 (stereo partly drawn),n,n,n,n,x,x,
CC1(C(=O)NS(=O)(=O)c2cccc(Cl)c2)CCN1C(=O)CCc1ccc(Cl)cc1Cl (stereo not drawn),n,n,54,n,52,16,
Cc1ccc(-c2nc(C)c(C(=O)O)s2)cc1,n,n,n,n,x,x,
Cc1ccc(S(=O)(=O)Nc2nc3ccc(S(=O)(=O)N4CCCC4)cc3s2)cc1,n,n,71.1,n,74.3,38.3,
CCC(C)(C)c1ccc(Oc2cccc(C(=O)O)c2)cc1,n,n,39.4,n,n,n,
O=C(Cc1nnc(NC(=O)Nc2ccc(F)cc2)s1)Nc1ccccc1,n,n,37.6,n,n,14.8,
CC1=C(C)CC(C(=O)Nc2nc(-c3ccc(C)cc3C)c(C)s2)C(C(=O)O)C1 (stereo not drawn),n,n,54.2,n,55.5,23.4,dCAG dye DR=n
COc1cc(/C=C2\SC(=S)N(NS(=O)(=O)c3ccc(C)cc3)C2=O)ccc1O,n,n,45,n,n,9.9,
SMILES,MsrA act,MsrA inh,rCAG binder,HGIII-sPLA2 inh,rCAG bind conf,DNA CAG counter,others
Cc1ccccc1OCC(=O)Nc1ccc(C(N)=O)cc1,n,n,n,n,x,x,
CN1C(=O)C(C)(C)c2cc(S(=O)(=O)N(C)Cc3ccccc3)ccc21,n,n,n,n,x,x,
CSc1nsc2nc(=O)c(/C=C3\C=Nc4ccccc43)c(N)n12,n,n,n,n,x,x,
COc1ccc(/C=N/NC(=S)Nc2ccccc2[N+](=O)[O-])cc1O,n,n,38,20,n,11,
COc1ccc(NC(=O)CSc2nc3ccsc3c(=O)n2Cc2ccccn2)c(OC)c1,n,n,n,n,x,x,
CC(=O)Nc1nc(SCC(=O)NCC2CCCO2)[nH]c(=O)c1NC(=O)c1cccs1 (stereo not drawn),n,n,n,n,x,x,
CCOC(=O)c1ccc(Nc2c(CC)c(C)nc3ncnn23)cc1,n,n,n,n,x,x,
CCOc1ccc(NS(=O)(=O)c2ccc(Cl)c(N=Nc3c(O)[nH]c(=S)[nH]c3=O)c2)cc1Br,n,n,92.5,n,92.5,66.5,
CN(C)C(=O)C[n+]1ccc(C(N)=O)cc1,n,n,n,n,x,x,
O=C(O)Cn1c(O)c(C=Nc2ccccc2)sc1=S,n,n,n,n,x,x,
CC(C)c1ccc(C2(O)C(=O)Nc3cc(Br)ccc32)c(O)c1 (stereo not drawn),n,n,n,n,x,x,
O=C(Nc1nnc(-c2ccccc2Cl)o1)c1nc2ccccc2s1,n,n,39.9,n,47.2,12.7,
COc1ccc([C@@H]2CC=C(C(=O)O)[C@H](c3ccc(F)cc3)N2S(=O)(=O)c2ccc(Cl)cc2)cc1,n,n,58.0,n,47.4,15.1,
CCN(CC)S(=O)(=O)c1cccc(-c2n[nH]c(=S)n2/N=C/c2ccc(OC(F)F)cc2)c1,n,n,78.4,n,63.9,22.5,
COc1cccc2sc(Nc3nc(-c4cc5ccccc5oc4=O)cs3)nc12,n,n,n,n,x,x,
COC(=O)C1=C(O)/C(=C\c2ccc(CNC(=O)C(=O)Nc3ccc(C)c(C)c3)o2)N=C1C,n,n,56,n,n,12,
O=C(CCN1CCC2CCC(C2)C1)c1ccccc1 (stereo not drawn),n,n,n,n,x,x,
O=[N+]([O-])c1ccc(O)c(C=Nc2cccc3ccccc23)c1,n,n,n,n,x,x,
Cc1ccc(S(=O)(=O)Nc2ccc3cc([N+](=O)[O-])ccc3c2[N+](=O)[O-])cc1,n,n,82.7,n,81.9,47.0,
Cc1ccc([C@@H]2CC=C(C(=O)O)[C@H](c3ccccc3)N2S(=O)(=O)c2ccc(C)cc2)cc1,n,n,56,n,59,22,
N#Cc1ccc(C2CC(OCCF)=CC(=O)O2)cc1 (stereo not drawn),x,n,n,n,x,x,
CCC(Sc1nc(-c2ccccc2)c(C#N)c(=O)[nH]1)C(=O)Nc1nnc(C)s1 (stereo not drawn),n,n,44,n,43,12,
CCOC(=O)C1=C(O)/C(=C/c2ccc(CNC(=O)C(=O)Nc3ccc(C)cc3)o2)N=C1C,n,n,49,n,n,11,
O=C(NCCCN1CCOCC1)c1cc(C(=O)C2CC2)c[nH]1,n,n,n,n,x,x,
COc1ccc(Nc2nc3ccccc3nc2NS(=O)(=O)c2ccc(NC(C)=O)cc2)cc1,n,n,80.0,n,60.3,20.7,
